According to PubChem BioAssay (NCI):
This is part of a sample that, as a whole, favours compounds with a hit. Of some 83,000 tested, about 20% had one in any assay.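 The test compound was applied at a single concentration to cells in 96-well plates for 48 hours, and percent growth was recorded.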

Experiments:
Test in all cases: NCI-60 one-dose screen, 48 h (100 = growth as untreated, 0 = no growth, -100 = all killed); active = growth percent below 10; inactive = the rest
NCI-H23 lung = conditions: 10 µM unless noted
NCI-H226 lung = conditions: 10 µM unless noted
DU-145 prostate = conditions: 10 µM unless noted
MDA-MB-231 breast = conditions: 10 µM unless noted
SF-268 CNS = conditions: 10 µM unless noted
M14 melanoma = conditions: 10 µM unless noted
HCT-15 colon = conditions: 10 µM
HT29 colon = conditions: 10 µM unless noted
PC-3 prostate = conditions: 10 µM unless noted
UACC-62 melanoma = conditions: 10 µM unless noted
LOX IMVI melanoma = conditions: 10 µM unless noted
SK-MEL-28 melanoma = conditions: 10 µM unless noted
OVCAR-8 ovarian = conditions: 10 µM unless noted
OVCAR-5 ovarian = conditions: 10 µM unless noted
SK-OV-3 ovarian = conditions: 10 µM unless noted
OVCAR-3 ovarian = conditions: 10 µM unless noted
NCI/ADR-RES ovarian = conditions: 10 µM unless noted
SW-620 colon = conditions: 10 µM unless noted
MCF7 breast = conditions: 10 µM unless noted
KM12 colon = conditions: 10 µM unless noted

Measured: growth

Cc1cc(NC(=O)/C=C/c2ccc([N+](=O)[O-])cc2)ccc1S(=O)(=O)F
inactive: NCI-H23 lung 109% | NCI-H226 lung 105% | DU-145 prostate 103% | MDA-MB-231 breast 99.6% | SF-268 CNS 109% | M14 melanoma 112% | HCT-15 colon 98.2% | HT29 colon 99.7% | PC-3 prostate 98.9% | UACC-62 melanoma 98.2% | LOX IMVI melanoma 102% | SK-MEL-28 melanoma 110% | OVCAR-8 ovarian 98.6% | OVCAR-5 ovarian 113% | SK-OV-3 ovarian 99.9% | OVCAR-3 ovarian 122% | NCI/ADR-RES ovarian 106% | SW-620 colon 110% | MCF7 breast 91.8% | KM12 colon 97%

NS(=O)(=O)c1nc[nH]c1[N+](=O)[O-]
inactive: NCI-H23 lung 99.8% | NCI-H226 lung 99.4% | DU-145 prostate 111% | MDA-MB-231 breast 102% | SF-268 CNS 103% | M14 melanoma 102% | HCT-15 colon 101% | HT29 colon 93.1% | PC-3 prostate 86.5% | UACC-62 melanoma 102% | LOX IMVI melanoma 101% | SK-MEL-28 melanoma 105% | OVCAR-8 ovarian 105% | OVCAR-5 ovarian 96.7% | SK-OV-3 ovarian 101% | OVCAR-3 ovarian 115% | NCI/ADR-RES ovarian 102% | SW-620 colon 107% | MCF7 breast 94.9% | KM12 colon 103%

CCCC(C)(C)c1ccc2c(c1)OC(C)(C)[C@@H]1CC=C(C)C[C@@H]21
inactive: NCI-H23 lung 96.1% | NCI-H226 lung 98.3% | DU-145 prostate 108% | MDA-MB-231 breast 108% | SF-268 CNS 93% | M14 melanoma 99.7% | HCT-15 colon 107% | HT29 colon 102% | PC-3 prostate 84.3% | UACC-62 melanoma 98% | LOX IMVI melanoma 96.3% | SK-MEL-28 melanoma 112% | OVCAR-8 ovarian 97.7% | OVCAR-5 ovarian 107% | SK-OV-3 ovarian 89.2% | OVCAR-3 ovarian 102% | NCI/ADR-RES ovarian 98.9% | SW-620 colon 97.3% | MCF7 breast 93.9% | KM12 colon 103%
